According to PubChem BioAssay (Tox21):
Results filed as inconclusive are left out. Active and inactive are the calls of the source. Calls come from the whole dose curve.

Assays:
[1] = target: Acetylcholinesterase (Homo sapiens) (UniProt P22303); experiment: Acetylcholinesterase (AChE) small molecule antagonists: colormetric cell-based qHTS assay (AID 1347395); note: nearly all actives have a fitted effect of over 30% in size
In short: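 After overnight attachment at 37 C, SH-SY5Y cells get 30 min compound exposure; detection cocktail (acetylthiocholine, DTNB) then incubates 90 min at 37 C, and absorbance reflects AChE-generated thiocholine.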

[2] = target: Acetylcholinesterase (Homo sapiens) (UniProt P22303); experiment: Acetylcholinesterase (AChE) small molecule antagonists: enzyme-based qHTS assay (AID 1347397); settings: Potency: AChE enzyme activity inhibition; outcome: AChE enzyme activity inhibition; note: nearly all actives have a fitted effect of over 55% in size
In short: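 Human recombinant acetylcholinesterase; substrate acetylthiocholine; thiocholine quantified with DTNB (colorimetric). Compound preincubation 30 min RT; reaction 10 min RT.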

[3] = target: Acetylcholinesterase (Homo sapiens) (UniProt P22303); experiment: Acetylcholinesterase (AChE) small molecule antagonists: fluorescence cell-based qHTS assay (AID 1347398); settings: Potency: AChE activity; outcome: AChE activity; note: nearly all actives have a fitted effect of over 50% in size
In short: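 Thiocholine generated from acetylthiocholine by SH-SY5Y cell AChE is detected with Thiolite Green (Ex/Em 490/520 nm) after 40 min at room temperature, following 30 min compound pretreatment at 37 C.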

[4] = target: Acetylcholinesterase (Homo sapiens) (UniProt P22303); experiment: Acetylcholinesterase (AChE) small molecule antagonists: enzyme-based qHTS assay with human liver microsomes (AID 1347399); settings: Potency: qHTS inhibition; outcome: qHTS inhibition; note: nearly all actives have a fitted effect of over 60% in size
In short: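 Recombinant human AChE (50 mU/mL in the enzyme mix) and human liver microsomes (0.25 mg/mL final) were preincubated with compound and NADPH (0.25 mg/mL final) for 30 min at 37 C. Acetylthiocholine/DTNB was then added; thiocholine was read colorimetrically after 10 min at room temperature.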

Measured: Potency

Chain of Acetylcholinesterase (Homo sapiens) (P22303 whole entry, looked up): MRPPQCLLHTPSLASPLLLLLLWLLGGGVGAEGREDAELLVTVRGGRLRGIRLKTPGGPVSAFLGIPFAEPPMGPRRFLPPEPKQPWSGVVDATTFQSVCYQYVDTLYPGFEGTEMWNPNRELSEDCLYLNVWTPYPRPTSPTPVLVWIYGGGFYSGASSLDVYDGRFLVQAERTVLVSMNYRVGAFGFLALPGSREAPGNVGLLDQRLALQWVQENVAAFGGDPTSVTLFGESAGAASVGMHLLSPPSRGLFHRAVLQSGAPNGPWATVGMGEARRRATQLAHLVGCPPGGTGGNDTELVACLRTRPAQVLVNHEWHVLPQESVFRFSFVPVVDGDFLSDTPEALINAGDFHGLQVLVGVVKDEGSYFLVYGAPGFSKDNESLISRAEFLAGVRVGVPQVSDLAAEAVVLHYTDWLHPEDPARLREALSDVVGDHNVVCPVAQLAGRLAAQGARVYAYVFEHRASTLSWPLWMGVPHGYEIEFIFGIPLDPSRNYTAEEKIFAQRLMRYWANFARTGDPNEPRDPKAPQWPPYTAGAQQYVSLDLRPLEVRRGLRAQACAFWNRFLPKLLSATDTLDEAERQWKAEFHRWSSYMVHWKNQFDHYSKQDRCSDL

O=C(/C=C/c1ccccc1)OCCc1ccccc1
inactive: all assays above

O=C(/C=C/c1ccccc1)OC/C=C/c1ccccc1
inactive: all assays above

O=C(O)c1cc(Cl)cc([N+](=O)[O-])c1Cl
inactive: all assays above

Cn1c(=O)c2c(ncn2CC(O)CO)n(C)c1=O (stereo not given)
inactive: all assays above

CCCCCCC1CCC(=O)O1 (stereo not given)
inactive: all assays above

CCCC=O
inactive: all assays above

CC(C)C(O)C(C)(C)CO (stereo not given)
inactive: all assays above

COP(=O)(O)OP(=O)(O)OC
inactive: all assays above

Cc1cccc(N(C)C(=S)Oc2ccc3c(c2)CCC3)c1
inactive: all assays above

CCC/C=C/CO
inactive: all assays above

Cc1ccc2c(Br)cc(Br)c(O)c2n1
inactive: all assays above

CC(=O)OCC(=O)[C@@]1(O)CC[C@H]2[C@@H]3CCC4=CC(=O)C=C[C@]4(C)[C@@]3(F)[C@@H](O)C[C@@]21C
inactive: all assays above

CC(C)=CCC/C(C)=C/CC/C(C)=C/CCC(=O)OC/C=C(\C)CCC=C(C)C
inactive: all assays above

C=CCOc1ccccc1OCC(O)CNC(C)C (stereo not given)
inactive: all assays above

COc1ccc(Cl)cc1C
inactive: all assays above
